In PubChem BioAssay:

Assay: mitochondrial membrane potential change in A549 cells, profiling panel, cell-based, JC-1 fluorescence, basal, 24 h, 100 nL (AID 1138);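 further: A549 lung adenocarcinoma cells under basal conditions with no added stimulus; test concentration not given here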
Details: higher = more signal

Compound	z-score
CN1C=C(C(=O)OCCS(C)(=O)=O)C(C(=O)OCCS(C)(=O)=O)=CC(c2ccc(CO)cc2)=CC1c1cccs1 (stereo not drawn)	2.1
CS(=O)(=O)CCOC(=O)C1=CC(CCCO)=CC(C2CC2)N(Cc2cccc(OC(F)(F)F)c2)C=C1C(=O)OCCS(C)(=O)=O (stereo not drawn)	1.62
CC(C)[C@H]1NC(=O)[C@@]23C(=O)N[C@@H](Cc4ccccc4)C2[C@H](C)[C@@]2(C)O[C@H]2C3/C=C/C/C=C\CNC(=O)[C@H](Cc2ccccc2)NC1=O (stereo partly drawn)	-0.182
Cc1ccc(S[C@]2(C(=O)NCc3ccccc3)CC(=O)N(Cc3cc(C(F)(F)F)cc(C(F)(F)F)c3)[C@@H]2c2ccc(CO)cc2I)cc1	1.61
CN(C)C(=O)[C@@]1(Cc2ccccc2N=[N+]=[N-])N=C(c2ccc(OCCCO)cc2)O[C@H]1c1ccccc1	-0.238
COCC1=C2[C@@H](CCc3ccccc3)OB(O)C[C@@H]2[C@@H]2C(=O)N(C)C(=O)[C@@H]2C1	-0.0837
O=C1C2C=CC(C(O)c3ccco3)N(Nc3ccccc3)C2C(=O)N1c1ccccc1 (stereo not drawn)	1.9
NC(=O)[C@H]1[C@@H]2C(=O)O[C@@H](c3ccccc3)[C@@H](c3ccccc3)N2[C@@H](c2ccc(O)cc2)[C@]12C(=O)Nc1ccc(C#CC3=CCCCC3)cc12	-1.96
C=C(/C(=C/C[C@@H](OC(=O)c1ccncc1)c1cccc(OCCO)c1)c1cnc2ccccc2c1)C(C)C	1.02
CC(C)[C@H]1NC(=O)[C@@]23C(=O)N[C@@H](Cc4ccccc4)C2[C@H](C)[C@@]2(C)O[C@H]2C3/C=C/CCC/C=C/CNC(=O)[C@H](Cc2ccccc2)NC1=O (stereo partly drawn)	-0.69
C=C(COC)/C(=C/C[C@@H](OC(C)=O)c1ccc(CO)o1)c1cc(C(=O)OC)ccc1OC	0.173
C=CCC(OC(C)=O)[C@@H]1[C@@H](N(Cc2cccc3ccccc23)C(=O)Cc2ccc(F)cc2)c2cc(OCCCO)ccc2N1C(=O)c1ccc(-c2ccccc2)cc1 (stereo partly drawn)	0.577
CC(=O)NCCCC[C@@H]1NC(=O)[C@H]2C[C@@H](C(=O)NCCCCCNC(=O)CS)[C@@H](c3cccc(OCCO)c3)N2C1=O	0.0396
COCCOC(=O)N1C(=O)[C@@]2(c3cc(C#CCC(C(=O)OC)C(=O)OC)ccc31)[C@H](c1ccc(O)cc1)N1[C@H](c3ccccc3)[C@H](c3ccccc3)OC(=O)[C@H]1[C@@H]2C(=O)NC[C@H](O)c1ccccc1	-0.236
Cc1ccccc1C(O)C1C=CC2C(=O)N(c3ccccc3)C(=O)C2N1Nc1ccc([N+](=O)[O-])cc1 (stereo not drawn)	-0.752
Cc1cccc([C@H]2C[C@H]3C(Br)=C[C@@H]2C(=O)[C@]32CO2)c1	0.518
CCOC(=O)C=Cc1ccccc1O	-1.47
CCOC(=O)C1=CCC(c2ccccc2)N(S(=O)(=O)c2ccc([N+](=O)[O-])cc2)C1 (stereo not drawn)	0.0562
C=C(CCCC)C(=O)CC[C@@H](OC(=O)c1cccnc1)c1ccc(OCCO)cc1	0.335
CC(C)C[C@@H]1NC(=O)CNC(=O)[C@@]23C(=O)N[C@@H](Cc4ccccc4)C2[C@H](C)[C@@]2(C)O[C@H]2C3/C=C/C/C=C\CNC1=O (stereo partly drawn)	0.036
[N-]=[N+]=Nc1ccccc1C[C@@]1(C(=O)O)N=C(c2ccc(OCCCO)cc2)O[C@@H]1c1ccccc1N=[N+]=[N-]	0.125
CCCCC(=O)N(CCN1CCOCC1)[C@@H]1CC(C(=O)NCCO)=C[C@H](Oc2c(I)cc(CO)cc2OC)[C@H]1O	0.809
COc1ccc(C#Cc2ccc3c(c2)[C@]2(C(=O)N3)[C@H](C(=O)N3CCCCCCC3)[C@H]3C(=O)O[C@H](c4ccccc4)[C@H](c4ccccc4)N3[C@@H]2c2ccc(O)cc2)cc1	-0.316
CCOC(=O)C1=C[C@@H](c2ccccc2)N(S(=O)(=O)c2ccc(C)cc2)[C@H]1c1ccccc1	1.47
COCCOC(=O)N1C(=O)[C@@]2(c3cc(C#CCCO)ccc31)[C@H](C(N)=O)[C@H]1C(=O)O[C@H](c3ccccc3)[C@H](c3ccccc3)N1[C@@H]2c1ccc(OCCO)cc1	-1.03
C=C(/C(=C/C[C@@H](OC(C)=O)c1ccc(CO)o1)c1cc(C(=O)OC)ccc1OC)C(C)C	-0.237
CCCCCCCCCCC(O)C1C=CC2C(=O)N(C)C(=O)C2N1Nc1cc(OC)c(OC)c(OC)c1 (stereo not drawn)	1.06
C=CCC(OC(C)=O)[C@@H]1[C@@H](N(Cc2ccc(-c3ccccc3)cc2)C(=O)Cc2ccc(F)cc2)c2cc(OCCCO)ccc2N1C(=O)Cc1ccc2ccccc2c1 (stereo partly drawn)	1.85
